Source: PubChem (several laboratories)
PABP1 MLLE inh: inhibitors of PABP1 MLLE–PAM2 peptide binding, primary screen, biochemical, fluorescence polarization, FITC-PAM2, GST-MLLE; Polyadenylate-binding protein 1 (Homo sapiens), P11940; inhibition, % at 20 µM; actives 0.36% (n = 360,000); AID 588489, 2011; in the data active = inhibition above about 35%, passing the limit was not always enough;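 also: plate controls were DMSO wells with GST-MLLE for no effect and wells lacking GST-MLLE protein for full effect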
PABP FP inh: PABP poly(A) RNA binding inhibitors, primary screen, biochemical, fluorescence polarization, uHTS; inhibition, % at 35 µM; Polyadenylate-binding protein 1 (Homo sapiens), P11940; AID 2014, 2009; actives 1% (n = 290,000);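 also: calls also rest on retests at 20 µM and on dose response follow-up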
eIF4E 4G PPI: eIF4E–eIF4G protein interaction inhibitors, primary screen, biochemical, uHTS, TR-FRET, eIF4GI fragment. TR-FRET eIF4E-eIF4GI(517-606) binding, 2 h. inhibition, % at 21.7 µM. actives 0.37% (n = 220,000);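 active = inhibition above about 30%, limit read from the data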;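 also: 0% = full FRET control wells and 100% = background wells lacking eIF4GI fragment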
eIF4H FP inh: human eIF4H binding inhibitors, primary screen, translation initiation inhibitor project, biochemical, uHTS, fluorescence polarization; Eukaryotic translation initiation factor 4H (Homo sapiens), Q15056; actives 0.94% (n = 290,000); eIF4H fluorescence polarization binding assay; inhibition, % at 35 µM;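 also: calls also rest on retests at 20 µM and on dose response follow-up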
PERK inh: block of dimerizer-induced PERK translation repression, primary screen, PERK inhibitor project, CHO PERK-DD cells, SEAP luminescence, HTS. CHO PERK-DD fusion, SEAP luminescence translation reporter. Eukaryotic translation initiation factor 2-alpha kinase 3 (Homo sapiens), Q9NZJ5. actives 0.17% (n = 220,000). inhibition, % at 5.6 µM;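 active = inhibition above the mean inhibition of all tested compounds plus 3 SD, set separately per screening campaign, cut at about 2.9% in these data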;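 also: PERK kinase domain activated by AP20187 dimerizer at 100 nM; 0% = DMSO with dimerizer and 100% = rapamycin at 8.4 µM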
Active calls of the source: *; ? = inconclusive; / = no result shown; + = active, no number. This is a sample that favours compounds with a hit; in the whole collection about 1.6% have one here. Unless noted, no rule for the calls is given here.

SMILES	PABP1 MLLE inh	PABP FP inh	eIF4E 4G PPI	eIF4H FP inh	PERK inh
CC(=O)NC1(C(F)(F)F)N=C2SCCN2C1=O (stereo not drawn)	28.0	-9.6	0.4	0.7	2.0
O=C(Nc1nnc(C2CC2)s1)c1cncc(Br)c1	-2.6	/	/	/	/
COc1cccc(N=Cc2ccc(O)cc2O)c1	-27.6	?	2.9	?	1.8
Cc1[nH]n(-c2ccccc2)c(=O)c1N=Nc1ccc2c(c1)OCO2	-2.1	-15.8	-1.5	-4.2	-0.3
Cc1ccc(S(N)(=O)=O)cc1NC(=O)C1CC2CCC1C2 (stereo not drawn)	3.2	-1.1	3.4	6.4	3.0*
CCOC(=O)c1cc(-c2ccccc2)sc1NC(=O)C(C)N1C(=O)NC(C)(c2ccc(Cl)cc2)C1=O (stereo not drawn)	-45.9	70.7*	-18.6	+	-2.4
CC12CCC(=O)N1C(C(=O)OCC(=O)Nc1sccc1C#N)CS2 (stereo not drawn)	15.3	98.6*	-0.9	63.5*	0.7
CC1=C(C#N)C(=O)NC(=O)/C1=C\c1ccc(-c2ccc(C)cc2[N+](=O)[O-])o1	16.5	3.3	32.6*	?	-0.2
CCOc1ccc(NC(=S)c2ccc3ccccc3n2)cc1	26.3	5.8	/	5.1	/
O=C(Nc1ccc2ncccc2c1)c1ccccc1Cl	-132.2	73.9*	1.7	0.4	0.3
CC[C@H](C)[C@H]1CNC(=O)C(=O)N1CC1CCN(CCCc2ccc(OC)c(OC)c2)CC1	8.0	/	/	/	/
CC(OC(=O)/C(C#N)=C/c1ccc(N(C)C)cc1)C(=O)N(C)Cc1ccccc1 (stereo not drawn)	-128.5	?	/	?	/
CC(C)(C)c1cc(-c2csc(Nc3ccccc3)[n+]2Cc2ccc(C(=O)O)cc2)cc(C(C)(C)C)c1O	-10.1	5.2*	11.3	52.4*	0.5
COc1ccc(CC(=O)N/N=C/c2ccc(-c3ccc(F)cc3)o2)cc1OC	-4.8	4.9	-2.7	0.0	-1.6
O=c1cc(CSc2nnc(-c3cccs3)n2Cc2ccccc2)nc2sc3ccccc3n12	-104.2	16.9	-6.7	45.8	-0.4
O=[n+]1c2c(n([O-])c3cc(Br)ccc31)CCCC2	-1.9	-0.4	3.5	-0.6	0.1
N#CC1=C2N=C(N)c3ccccc3N2C2=C(C(=O)CCC2)C1c1ccc(F)cc1 (stereo not drawn)	-10.2	22.1	94.0*	40.1	-1.1
Cc1ccccc1-n1c(O)cc(=O)[nH]c1=S	19.2	22.2	6.0	52.9*	2.2
O=C(C1CCN(S(=O)(=O)c2cccnc2)CC1)N1CCN(c2cccc(Cl)c2)CC1	-9.8	-10.0	86.3*	3.4	-1.1
O=C1CSC(=S)N1/N=C/c1cccnc1	43.5*	-1.6	-5.5	-7.5	-0.2
COc1ccc(N(C)S(=O)(=O)c2ccc3c(c2)NC(=O)CC(=O)N3)c(OC)c1	-6.0	3.3	/	-13.2	/
CN(C(=O)CN1C(=O)c2cccc(N)c2C1=O)C1CCCCC1	40.0*	/	/	/	/
CC(C)(C)OC(=O)NCCCCCNC(=O)c1[nH]cnc1C(=O)N[C@@H](Cc1ccccc1)C(=O)OCc1ccccc1	-5.1	+	-1.6	108.9*	0.6
COc1ccc2cc(CN(CCc3ccccc3)Cc3nnnn3Cc3ccco3)c(=O)[nH]c2c1	-14.9	37.2*	-6.1	54.9*	-1.1
Cc1ccc(/C=N/NC(=O)c2cc3c(ccc4ccccc43)o2)o1	-1.4	6.2	/	-5.9	/
SMILES	PABP1 MLLE inh	PABP FP inh	eIF4E 4G PPI	eIF4H FP inh	PERK inh
CCN(Cc1ccc(OC)c(F)c1)C(=O)/C=C/c1ccc(S(=O)(=O)N2CCOCC2)cc1	3.4	/	/	/	/
CC1(C(=O)NS(=O)(=O)c2ccccc2Cl)CCN1C(=O)Cc1cc(F)ccc1F (stereo not drawn)	-5.4	/	/	/	/
CCCCC(=O)NCc1ccc2c(c1)cc(C)n2C	14.1	77.0	0.7	71.5	-0.5
Cn1cccc1/C=C1\Cc2ccccc2C1=O	-3.5	-14.4	-1.7	-1.8	-0.2
Cc1cc(=O)n(-c2ccc(O)cc2)[nH]1	10.4	-6.2	2.1	-2.2	-0.3
Cc1ccccc1NC(=S)N(Cc1ccccc1)Cc1cccnc1	-29.4	2.5	-1.0	-1.3	-0.5
CCOC(=O)C(C(=O)Cc1ccccc1)c1ccccc1 (stereo not drawn)	-1.2	/	/	/	/
Oc1ccc(C=Nc2ccc3ncccc3c2)c(O)c1	/	61.5*	0.2	81.0*	1.2
COc1cc2oc(=O)cc(CN3CCOCC3)c2cc1Cl	-4.2	/	/	/	/
COCCCn1c(=NC(=O)c2ccncc2)c(C#N)cc2c(=O)n3cccc(C)c3nc21	88.1	?	5.6	?	-0.8
CC12CCC(O)CC1=CCC1C2CCC2(C)c3[nH]ncc3CC12 (stereo not drawn)	-1.3	/	/	/	/
CCCS(=O)(=O)NC(=O)C1(C)CCN1C(=O)Cc1ccc(Cl)cc1Cl (stereo not drawn)	13.7	/	/	/	/
O=C(N/N=C/c1ccc([N+](=O)[O-])o1)c1cc2c(ccc3ccccc32)o1	-5.5	31.6*	38.5*	75.5	0.6
Cc1ccc(NC(=S)c2ccc3ccccc3n2)c(C)c1	36.2*	0.6	/	-3.0	/
N#CC12COC3(CCCCC3C1(C#N)C#N)OC2=N (stereo not drawn)	49.1*	?	-2.7	?	0.3
Cc1ccccc1Cn1ccc(NC(=O)c2cc3ncc(Br)cn3n2)n1	-2.3	-11.1	14.4	53.0*	1.0
COc1ccc(NCc2ccc([N+](=O)[O-])s2)c(OC)c1	9.1	+	-5.0	73.0*	0.8
CCOC(=O)Cc1cc(=O)n(-c2nc3ccccc3s2)[nH]1	-12.2	67.9*	0.0	69.7*	1.0
O=C(NC1CCC(Oc2ccc(C(=O)O)cc2)CC1)NC12CC3CC(CC(C3)C1)C2 (stereo not drawn)	-120.7	/	/	/	/
CC(=O)c1cccc(NC(=S)NC(=O)c2ccccc2Cl)c1	21.9	-1.6	4.5	-8.6	-0.7
COc1ccc(C(=O)CN2CCN(S(=O)(=O)c3cccc([N+](=O)[O-])c3)CC2)cc1OC	39.2*	6.1	-3.9	-8.6	-0.9
CCN(CC)C(=O)[C@H]1CC(CC(=O)NCC23CC4CC(CC(C4)C2)C3)C(=O)N2CCc3c([nH]c4ccccc34)[C@]12C (stereo partly drawn)	-8.0	/	/	/	/
COc1ccc(CN2CCN(CCc3ccccc3)C(CCO)C2)c(Cl)c1OC (stereo not drawn)	2.9	5.1	/	-4.5	/
COc1ccc2c(c1)c(=O)oc1cc(OCC(=O)NC3CC3)ccc12	-1.1	-1.1	-21.8	6.2	-1.0
O=C(c1ccc(F)cc1)[C@@H]1[C@@H](C(=O)c2ccccc2)[C@@]2(C(=O)Nc3ccccc32)[C@H]2c3ccccc3C=CN12	/	6.4	1.8	51.1*	-0.2
CN(Cc1ccccc1)C(=O)c1[nH]c(C(F)(F)F)nc1-c1ccccc1	-2.3	/	/	/	/
O=C(c1cccn2c(=O)c3ccccc3nc12)N1CCN(Cc2ccc3c(c2)OCO3)CC1	-0.9	-4.0	/	-6.2	-1.0
